# Assay results published in the supplement of paper PMC8387472.
# Key:
# Details in all cases: mESC; 2uM; 72 h treatment, harvest day 5
# Kenpaullone = compound: O=C1Cc2c([nH]c3ccc(Br)cc23)-c2ccccc2N1 [Kenpaullone]; experiment: fraction of microhomology deletions among edited reads; higher = more MH deletions
# Genistein = compound: O=c1c(-c2ccc(O)cc2)coc2cc(O)cc(O)c12 [Genistein]; experiment: as above
# [1] = compound: O=c1cc(N2CCOCC2)oc2c(-c3ccc4c(c3)OCCO4)csc12; experiment: as above
# Mercaptopurine (6-MP) = compound: S=c1[nH]cnc2nc[nH]c12 [Mercaptopurine (6-MP)]; experiment: as above
# [2] = compound: S=c1nc[nH]c2nc[nH]c12 [6-Mercaptopurine (6-MP) Monohydrate]; experiment: as above
# [3] = compound: CC(=O)O/N=C1\C(=O)N(Cc2cc(Cl)ccc2Cl)c2ccc(Cl)cc21; experiment: fraction of 1-bp insertions among edited reads; higher = more 1-bp insertion outcomes
# [4] = compound: CC(C)(C#N)c1ccc(N2C(=O)OCc3cnc4ccc(-c5cnc6ccccc6c5)cc4c32)cc1; experiment: as above
# [5] = compound: CCCCOc1c(C(=O)c2c(F)cc(C)cc2F)c[nH]c2nncc1-2; experiment: as above
# [6] = compound: CCN1CCN(CC(=O)Nc2ccc(-c3cccc4c(=O)cc(N5CCOCC5)oc34)c3sc4ccccc4c23)CC1; experiment: as above
# [7] = compound: CCc1c2c(nc3ccc(OC(=O)N4CCC(N5CCCCC5)CC4)cc13)-c1cc3c(c(=O)n1C2)COC(=O)[C@]3(O)CC [Irinotecan HCl Trihydrate]; experiment: as above
# [8] = compound: CCn1c(=O)c(-c2ccc(Cl)cc2Cl)cc2cnc(Nc3ccc(N4CCNCC4)c(F)c3)nc21; experiment: as above
# [9] = compound: CNc1ccc([N+](=O)[O-])c(Nc2ccc3[nH]ncc3c2)n1; experiment: as above
# Rifapentine = compound: CO[C@H]1/C=C/O[C@@]2(C)Oc3c(C)c(O)c4c(O)c(c(/C=N/N5CCN(C6CCCC6)CC5)c(O)c4c3C2=O)NC(=O)/C(C)=C\C=C\[C@H](C)[C@H](O)[C@@H](C)[C@@H](O)[C@@H](C)[C@H](OC(C)=O)[C@@H]1C [Rifapentine]; experiment: as above
# [10] = compound: COc1ccccc1-c1cc(Nc2cccc(CS(N)(=O)=O)c2)ncn1; experiment: as above
# [11] = compound: C[C@@H]1CN(CC(=O)Nc2ccc3c(c2)Cc2cccc(-c4cc(=O)cc(N5CCOCC5)o4)c2S3)C[C@H](C)O1; experiment: as above
# [12] = compound: Cc1cc(C)nc(SCC(=O)Nc2ncc(Cc3cccc4ccccc34)s2)n1; experiment: as above
# [13] = compound: Cc1ccc(C(=O)NCCCCCC(=O)Nc2ccccc2N)cc1; experiment: as above
# [14] = compound: Cc1cccc(CC(=O)N2CCc3c2ccc(-c2cn(C)c4ncnc(N)c24)c3F)n1; experiment: as above
# [15] = compound: NC(=O)c1ccc2nc(-c3ccc(Oc4ccc(Cl)cc4)cc3)[nH]c2c1 [Chk 2 inhibitor II (BML-277)]; experiment: as above
# Tucidinostat (Chidamide) = compound: Nc1cc(F)ccc1NC(=O)c1ccc(CNC(=O)/C=C/c2cccnc2)cc1 [Tucidinostat (Chidamide)]; experiment: as above
Target,fraction of microhomology deletions among edited reads (Kenpaullone),fraction of microhomology deletions among edited reads (Genistein),fraction of microhomology deletions among edited reads [1],fraction of microhomology deletions among edited reads (Mercaptopurine (6-MP)),fraction of microhomology deletions among edited reads [2],fraction of 1-bp insertions among edited reads [3],fraction of 1-bp insertions among edited reads [4],fraction of 1-bp insertions among edited reads [5],fraction of 1-bp insertions among edited reads [6],fraction of 1-bp insertions among edited reads [7],fraction of 1-bp insertions among edited reads [8],fraction of 1-bp insertions among edited reads [9],fraction of 1-bp insertions among edited reads (Rifapentine),fraction of 1-bp insertions among edited reads [10],fraction of 1-bp insertions among edited reads [11],fraction of 1-bp insertions among edited reads [12],fraction of 1-bp insertions among edited reads [13],fraction of 1-bp insertions among edited reads [14],fraction of 1-bp insertions among edited reads [15],fraction of 1-bp insertions among edited reads (Tucidinostat (Chidamide))
"39.0 (DMSO control at this site: 1-bp insertion 0.328, MH deletion 0.371, edited 0.204) CTGCACAGTCACTTAGGATAGGAGAAGATGATGTATAGGGTTTAGTGGGAGATGTTGCAAG",0.264,0.404,0.406,0.356,0.371,0.334,0.385,0.418,0.163,0.423,0.383,0.466,0.39,0.442,0.804,0.396,0.384,0.463,0.404,0.487
"2.0 (DMSO control at this site: 1-bp insertion 0.364, MH deletion 0.356, edited 0.125) GGTGCCCCCGAGACCTACGCGAACCGAAATCGATGTCCGGTGCGCAAGCAGGGCTGGCGTC",0.29,0.4,0.419,0.33,0.321,0.325,0.381,0.379,0.106,0.355,0.368,0.43,0.334,0.457,0.745,0.397,0.451,0.471,0.378,0.433
"5.0 (DMSO control at this site: 1-bp insertion 0.214, MH deletion 0.567, edited 0.105) CGCTGACCCGAGACCTACGCGAACCGAAATCGGCGACCGGTGCGCAAGCAGGGCTGGCGTC",0.523,0.604,0.61,0.507,0.498,0.204,0.198,0.226,0.0634,0.239,0.179,0.261,0.208,0.267,0.477,0.232,0.217,0.252,0.208,0.257
"40.0 (DMSO control at this site: 1-bp insertion 0.072, MH deletion 0.192, edited 0.189) GCGAATCAACTGTTCAACAACAGCAGCAGCCACCTGGAGGACTACAGTGGCCTGTCCGTGT",0.124,0.192,0.211,0.145,0.137,0.0727,0.0752,0.072,0.0486,0.0746,0.0675,0.0835,0.0737,0.076,0.124,0.0746,0.0721,0.0741,0.0639,0.0778
"32.0 (DMSO control at this site: 1-bp insertion 0.03, MH deletion 0.85, edited 0.898) AGAAGTCCAGGATCAGGGGGACTGGGGTCGGGAGGGTGGGGCAGGAAGGAAGCCAGAATCA",0.904,0.88,0.92,0.903,0.897,0.00904,0.0156,0.0115,0.00897,0.00964,0.0112,0.0188,0.0121,0.012,0.0185,0.018,0.0164,0.0245,0.0134,0.0163
"30.0 (DMSO control at this site: 1-bp insertion 0.074, MH deletion 0.67, edited 0.142) GAGCTGGCATGAGTATTTGTGCCACATGGCTCCCACATGGCTCCACATGCAAGTTTGAAAC",0.628,0.697,0.745,0.6,0.57,0.0901,0.0675,0.059,0.036,0.0999,0.0975,0.0866,0.0945,0.115,0.178,0.0785,0.0713,0.111,0.0722,0.1
"42.0 (DMSO control at this site: 1-bp insertion 0.145, MH deletion 0.655, edited 0.132) GGGCTAAACCTATGAGCACAGTAGAACTAAGGGTGGGTGGTGTAGCTAAAGAACTTGACCA",0.557,0.662,0.691,0.589,0.567,0.116,0.148,0.144,0.0719,0.125,0.133,0.175,0.139,0.162,0.436,0.149,0.138,0.158,0.15,0.203
"16.0 (DMSO control at this site: 1-bp insertion 0.172, MH deletion 0.29, edited 0.05) CGGACTGCACACATGGGTAGGATCGTGCACGCGAGGTAGGATCGTGCACGCGAAGTTATTC",0.327,0.305,0.257,0.314,0.294,0.169,0.15,0.138,0.0987,0.184,0.169,0.225,0.14,0.213,0.32,0.169,0.149,0.208,0.191,0.172
21.0 CGATTGAGAGTCAAACGGGCCAGAAAACTCCGGGAACGGGCCAGAAAACTCCGGGGCATGG,0.17,0.202,0.158,0.16,0.165,0.0304,0.021,0.0327,0.0195,0.0253,–,0.026,0.0143,0.0287,0.0355,0.0108,0.0393,–,0.0251,0.0194
